Measured values from ChEMBL document CHEMBL3988442, “University of Dundee, Small-Polar-MMV Screening Library” (2021).
For some of these results: Potency and affinity values are given separately.

Tests used:
Design in all cases: scale not given: direction of the effect not stated beside the values
[1] = biological target: Protein translocase subunit SecA (Escherichia coli (strain K12)) (UniProt P10408); assay: Assay to Identify E. coli SecA ATPase Inhibitors; format: functional; conditions: 30 µM
Sequence of Protein translocase subunit SecA (Escherichia coli (strain K12)) (P10408 whole entry): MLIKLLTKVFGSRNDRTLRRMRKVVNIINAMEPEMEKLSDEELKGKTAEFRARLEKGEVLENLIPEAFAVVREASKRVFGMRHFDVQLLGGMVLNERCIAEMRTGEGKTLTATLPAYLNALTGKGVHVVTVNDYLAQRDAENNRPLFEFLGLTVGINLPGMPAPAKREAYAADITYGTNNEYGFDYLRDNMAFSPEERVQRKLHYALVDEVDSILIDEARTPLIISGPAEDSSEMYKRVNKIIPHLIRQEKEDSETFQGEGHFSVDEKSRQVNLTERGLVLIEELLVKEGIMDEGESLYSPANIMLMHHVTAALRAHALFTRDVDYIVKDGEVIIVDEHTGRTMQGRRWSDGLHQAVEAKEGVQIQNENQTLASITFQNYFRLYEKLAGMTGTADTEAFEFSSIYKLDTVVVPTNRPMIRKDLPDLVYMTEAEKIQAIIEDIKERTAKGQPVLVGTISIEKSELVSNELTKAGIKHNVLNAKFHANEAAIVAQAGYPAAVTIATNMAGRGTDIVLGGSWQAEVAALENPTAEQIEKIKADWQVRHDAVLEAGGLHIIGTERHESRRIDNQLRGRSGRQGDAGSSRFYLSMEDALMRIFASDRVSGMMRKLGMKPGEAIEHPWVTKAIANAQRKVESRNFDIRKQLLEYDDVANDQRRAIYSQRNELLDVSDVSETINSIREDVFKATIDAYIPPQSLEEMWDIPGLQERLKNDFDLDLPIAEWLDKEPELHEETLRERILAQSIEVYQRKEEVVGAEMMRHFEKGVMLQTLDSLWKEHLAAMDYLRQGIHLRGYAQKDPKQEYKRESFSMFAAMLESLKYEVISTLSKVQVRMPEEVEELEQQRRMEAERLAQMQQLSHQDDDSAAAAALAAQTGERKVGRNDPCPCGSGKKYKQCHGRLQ

[2] = biological target: T1, Ubiquitin-activating enzyme e1, putative (Leishmania donovani (strain BPK282A1)) (UniProt E9BSI1); assay: Leishmania donovani Ubiquitin Activating Enzyme (LdE1); format: functional; conditions: 30 µM
T1 sequence (whole entry): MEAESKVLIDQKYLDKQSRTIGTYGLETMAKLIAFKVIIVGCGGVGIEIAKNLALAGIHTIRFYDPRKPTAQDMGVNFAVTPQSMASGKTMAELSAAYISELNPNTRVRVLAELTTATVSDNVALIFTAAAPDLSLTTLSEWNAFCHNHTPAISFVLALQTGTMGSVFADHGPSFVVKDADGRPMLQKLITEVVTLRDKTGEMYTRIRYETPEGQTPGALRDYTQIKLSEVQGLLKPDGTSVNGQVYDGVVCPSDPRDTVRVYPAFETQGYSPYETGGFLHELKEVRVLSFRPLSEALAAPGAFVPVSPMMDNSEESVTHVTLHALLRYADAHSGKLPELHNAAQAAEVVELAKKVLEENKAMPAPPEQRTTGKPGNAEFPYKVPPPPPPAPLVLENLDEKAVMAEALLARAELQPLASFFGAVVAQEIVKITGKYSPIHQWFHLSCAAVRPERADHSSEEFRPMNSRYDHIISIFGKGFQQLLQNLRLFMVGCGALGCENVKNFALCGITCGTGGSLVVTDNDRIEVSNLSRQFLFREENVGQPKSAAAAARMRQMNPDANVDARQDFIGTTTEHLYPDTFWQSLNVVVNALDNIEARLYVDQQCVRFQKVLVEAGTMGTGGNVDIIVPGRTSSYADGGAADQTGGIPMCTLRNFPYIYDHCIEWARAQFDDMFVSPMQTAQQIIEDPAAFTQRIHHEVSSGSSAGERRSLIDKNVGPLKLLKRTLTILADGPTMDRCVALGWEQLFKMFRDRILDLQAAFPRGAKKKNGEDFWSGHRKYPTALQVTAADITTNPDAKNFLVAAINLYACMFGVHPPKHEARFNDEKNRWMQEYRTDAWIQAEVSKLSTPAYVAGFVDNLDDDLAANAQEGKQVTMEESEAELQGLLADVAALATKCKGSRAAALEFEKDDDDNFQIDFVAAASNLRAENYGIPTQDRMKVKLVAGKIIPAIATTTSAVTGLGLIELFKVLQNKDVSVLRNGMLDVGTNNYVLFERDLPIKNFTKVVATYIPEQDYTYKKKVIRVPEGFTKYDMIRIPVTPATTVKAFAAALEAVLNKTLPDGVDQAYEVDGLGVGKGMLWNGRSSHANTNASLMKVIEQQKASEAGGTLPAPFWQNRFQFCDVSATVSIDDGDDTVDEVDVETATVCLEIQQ

[3] = biological target: AMP-activated protein kinase, AMPK (Homo sapiens) (UniProt P54646+O43741+P54619+Q9UGJ0+Q9Y478+Q13131+Q9UGI9); assay: AMP-dependent Kinase enzyme assay. An in vitro enzyme assay that detects ADP turnover that is directly proportional to AMPK activity. This uses naive AMPK that is activated during the assay with MK-8722; format: functional; conditions: 30 µM
[4] = biological target: Sialic acid-binding Ig-like lectin 9 (Homo sapiens) (UniProt Q9Y336); assay: Hs-Siglec9 ALPHAscreen SOP 20170721; conditions: 10 µM
Sequence of Sialic acid-binding Ig-like lectin 9 (Homo sapiens) (Q9Y336 whole entry): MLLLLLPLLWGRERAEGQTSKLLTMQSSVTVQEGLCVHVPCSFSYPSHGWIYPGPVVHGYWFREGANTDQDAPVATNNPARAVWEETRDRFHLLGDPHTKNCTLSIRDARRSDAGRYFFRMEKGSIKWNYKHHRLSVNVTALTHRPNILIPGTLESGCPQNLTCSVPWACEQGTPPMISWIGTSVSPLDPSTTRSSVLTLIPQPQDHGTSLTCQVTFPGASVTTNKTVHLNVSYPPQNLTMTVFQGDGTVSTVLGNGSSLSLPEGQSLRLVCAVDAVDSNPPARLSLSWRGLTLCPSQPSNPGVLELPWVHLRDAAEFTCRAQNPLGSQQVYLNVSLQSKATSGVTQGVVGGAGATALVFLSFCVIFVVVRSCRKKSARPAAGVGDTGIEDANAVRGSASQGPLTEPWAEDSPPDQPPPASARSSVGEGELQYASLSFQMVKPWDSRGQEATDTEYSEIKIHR

Trypanosoma cruzi = assay: Trypanosoma cruzi phosphomannomutase and mannose-1-phosphate guanylyltransferase assay; format: functional; conditions: 10 µM
[5] = biological target: T2, Arginase-2, mitochondrial (Homo sapiens) (UniProt P78540); assay: in vitro enzyme assay to detect the production of urea directly proportional to the activity of Arginase II; format: functional; conditions: 33.3 µM; further: in the data most compounds retested in dose-response had high values
T2 sequence (whole entry): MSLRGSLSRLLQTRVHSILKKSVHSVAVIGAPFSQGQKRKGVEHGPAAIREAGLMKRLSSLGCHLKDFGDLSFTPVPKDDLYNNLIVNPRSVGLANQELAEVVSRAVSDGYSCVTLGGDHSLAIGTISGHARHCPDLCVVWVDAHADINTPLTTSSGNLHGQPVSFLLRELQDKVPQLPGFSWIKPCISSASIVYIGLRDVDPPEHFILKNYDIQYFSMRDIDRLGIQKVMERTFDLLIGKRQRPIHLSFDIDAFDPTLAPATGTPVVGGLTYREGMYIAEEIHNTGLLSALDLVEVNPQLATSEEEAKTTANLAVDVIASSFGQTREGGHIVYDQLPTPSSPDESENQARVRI

[6] = biological target: T3, Proteasome subunit beta (Trypanosoma cruzi) (UniProt O96673); assay: Trypanosoma cruzi proteasome chymotrypsin-like activity (TcProtChymo) assay.; further: in the data most compounds retested in dose-response had high values; format: functional; conditions: 9.37 µM
T3 sequence (whole entry): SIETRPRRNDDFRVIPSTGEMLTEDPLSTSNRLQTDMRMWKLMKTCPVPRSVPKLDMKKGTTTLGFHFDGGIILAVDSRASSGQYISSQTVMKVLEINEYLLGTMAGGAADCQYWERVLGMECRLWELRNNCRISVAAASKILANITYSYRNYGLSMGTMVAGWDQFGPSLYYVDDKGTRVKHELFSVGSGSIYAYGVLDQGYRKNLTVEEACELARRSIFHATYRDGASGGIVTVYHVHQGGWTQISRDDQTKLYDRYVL

Homo sapiens = species on record: Homo sapiens; assay: To identify inhibition of the IFN signalling (Jak-Stat) pathway via expression of an eGFP reporter gene under the control of an IFN-stimulated response element (ISRE) containing MxA promoter.; format: functional; conditions: 30 µM
[7] = biological target: T4, Tyrosyl-tRNA synthetase, putative (Trypanosoma cruzi (strain CL Brener)) (UniProt Q4DSP6); assay: Trypanosoma cruzi tyrosyl tRNA synthetase (TcYRS) _High Tyrosine SOP; format: functional; conditions: 30 µM; further: in the data most compounds retested in dose-response had high values
T4 sequence (whole entry): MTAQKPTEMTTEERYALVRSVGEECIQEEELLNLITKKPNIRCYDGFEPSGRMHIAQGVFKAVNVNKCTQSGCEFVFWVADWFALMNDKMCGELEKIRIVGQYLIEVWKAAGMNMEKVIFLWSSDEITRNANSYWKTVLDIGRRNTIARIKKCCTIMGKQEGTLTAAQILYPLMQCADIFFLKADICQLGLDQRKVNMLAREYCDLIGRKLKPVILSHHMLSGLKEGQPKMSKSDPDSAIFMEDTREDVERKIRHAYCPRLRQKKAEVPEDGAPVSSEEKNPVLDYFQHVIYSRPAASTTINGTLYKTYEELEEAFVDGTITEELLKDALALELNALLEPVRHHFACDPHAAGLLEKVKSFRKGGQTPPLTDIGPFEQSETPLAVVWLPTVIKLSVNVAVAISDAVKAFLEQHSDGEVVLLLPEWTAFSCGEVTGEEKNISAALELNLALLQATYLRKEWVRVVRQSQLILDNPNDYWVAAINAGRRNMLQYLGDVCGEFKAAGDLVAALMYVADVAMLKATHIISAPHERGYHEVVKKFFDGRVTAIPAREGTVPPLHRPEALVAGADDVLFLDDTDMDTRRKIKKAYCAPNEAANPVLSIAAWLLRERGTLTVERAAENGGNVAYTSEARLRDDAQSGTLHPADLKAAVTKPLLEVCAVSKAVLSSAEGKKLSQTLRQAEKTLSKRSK

[8] = biological target: T4, Tyrosyl-tRNA synthetase, putative (Trypanosoma cruzi (strain CL Brener)); assay: Trypanosoma cruzi tyrosyl tRNA synthetase (TcYRS) SOP; format: functional; conditions: 30 µM
[9] = biological target: Chromo domain-containing protein 1 (Saccharomyces cerevisiae (strain ATCC 204508 / S288c) (Baker's yeast)) (UniProt P32657); assay: ScCHD-1 Enzyme Inhibition Assay; format: functional; conditions: 30 µM; further: in the data most compounds retested in dose-response had high values
Sequence of Chromo domain-containing protein 1 (Saccharomyces cerevisiae (strain ATCC 204508 / S288c) (Baker's yeast)) (P32657 whole entry, the tested form may be a part): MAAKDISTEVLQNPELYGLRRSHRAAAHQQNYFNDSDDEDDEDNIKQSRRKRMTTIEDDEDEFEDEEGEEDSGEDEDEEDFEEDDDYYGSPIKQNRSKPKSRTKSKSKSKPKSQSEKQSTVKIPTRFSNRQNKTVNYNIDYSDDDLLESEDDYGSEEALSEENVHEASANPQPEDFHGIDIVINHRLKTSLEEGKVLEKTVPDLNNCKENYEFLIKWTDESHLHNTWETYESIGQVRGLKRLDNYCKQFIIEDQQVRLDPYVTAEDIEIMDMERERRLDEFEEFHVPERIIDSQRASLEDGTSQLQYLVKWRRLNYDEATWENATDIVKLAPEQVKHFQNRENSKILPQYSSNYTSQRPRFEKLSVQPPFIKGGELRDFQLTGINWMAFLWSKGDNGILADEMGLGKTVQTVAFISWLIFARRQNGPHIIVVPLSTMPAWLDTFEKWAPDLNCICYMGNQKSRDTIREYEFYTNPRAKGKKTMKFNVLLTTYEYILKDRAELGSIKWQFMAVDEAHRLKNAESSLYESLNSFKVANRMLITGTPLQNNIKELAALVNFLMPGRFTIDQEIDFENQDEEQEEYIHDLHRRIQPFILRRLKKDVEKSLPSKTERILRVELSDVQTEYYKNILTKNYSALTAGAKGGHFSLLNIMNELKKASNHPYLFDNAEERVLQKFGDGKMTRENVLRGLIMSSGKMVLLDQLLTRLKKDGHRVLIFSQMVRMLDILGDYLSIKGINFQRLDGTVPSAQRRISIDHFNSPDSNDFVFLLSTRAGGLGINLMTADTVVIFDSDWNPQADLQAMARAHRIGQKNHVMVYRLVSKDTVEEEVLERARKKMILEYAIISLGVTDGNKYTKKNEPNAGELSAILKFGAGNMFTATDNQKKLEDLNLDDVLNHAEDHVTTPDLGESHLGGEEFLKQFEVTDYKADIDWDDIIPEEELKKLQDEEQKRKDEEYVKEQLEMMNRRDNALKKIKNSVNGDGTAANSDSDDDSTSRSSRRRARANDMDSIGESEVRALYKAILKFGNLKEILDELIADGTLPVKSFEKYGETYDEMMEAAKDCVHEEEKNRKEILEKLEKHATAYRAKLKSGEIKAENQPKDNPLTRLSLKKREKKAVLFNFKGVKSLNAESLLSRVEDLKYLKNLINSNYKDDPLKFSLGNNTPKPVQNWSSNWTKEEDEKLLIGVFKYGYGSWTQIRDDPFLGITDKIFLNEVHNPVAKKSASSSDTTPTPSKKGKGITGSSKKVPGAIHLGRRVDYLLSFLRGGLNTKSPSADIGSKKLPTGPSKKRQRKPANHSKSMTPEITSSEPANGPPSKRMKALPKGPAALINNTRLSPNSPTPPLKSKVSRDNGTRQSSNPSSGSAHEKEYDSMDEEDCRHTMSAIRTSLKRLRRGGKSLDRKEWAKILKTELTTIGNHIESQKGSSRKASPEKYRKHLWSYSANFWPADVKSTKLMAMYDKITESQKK

Row | Structure (SMILES) | Percent Effect [1] | Percent Effect [2] | Percent Effect [3] | Percent Effect [4] | Percent Effect (Trypanosoma cruzi) | Percent Effect [5] | Percent Effect [6] | Percent Effect (Homo sapiens) | Percent Effect [7] | Percent Effect [8] | Percent Effect [9]
1 | COc1ccnc(N2CCN(C(=O)c3csc(C4CC4)n3)CC2)n1 | -4.82% | 2.7% | 2.76% | -1.98% | -2.05% | 4.22% | -0.601% | 0.351% | 0% | 8.64% | -4.46%
2 | CSc1ccc(C(CNC(=O)C2CC2)N2CCc3sccc3C2)cc1 (stereo not given) | -3.4% | 5.26% | 1.69% | -0.599% | 0.876% | -2.37% | 16% | 9.34% | 8.51% | 15.6% | 4.76%
3 | O=C(NCCO)Nc1cccc(Cl)c1SC(F)F | -7.96% | -1.39% | 0.408% | 20.6% | -3.01% | 0.883% | 13.9% | 28.9% | -5.26% | -15.4% | -1.91%
4 | Cc1cc(C(=O)N2CCC(c3nccn3Cc3ccncc3)CC2)no1 | -4.98% | 8.22% | 5.77% | -7.08% | -0.979% | 5.46% | 12.6% | 7.62% | 8.6% | 15% | -1.03%
5 | CN1CCCC[C@@H]2[C@H]1[C@@H](c1ccccc1)CCN2C(=O)c1ccccc1 | -2.17% | -12.2% | 2.42% | 3.03% | 4.54% | 0.696% | 15.6% | -13.3% | 7.53% | 14.3% | -12.5%
6 | COCc1ccccc1C(=O)NCCCN1CCCC1C(=O)N(C)C (stereo not given) | 0.173% | 8.22% | -7.48% | 6.16% | 2.94% | -2.27% | 15.8% | 13.9% | 3.23% | 12.5% | -6.47%
7 | Cc1ccccc1CS(=O)(=O)NCCCN1CCCCC1 | -6.3% | 5.33% | 6.44% | 24.2% | 0.292% | 2.6% | 6.63% | 7.26% | 1.64% | 3.7% | -2.2%
8 | O=C(C1=CCCC1)N1C[C@H](Oc2cccnc2)[C@H]2OCCC[C@H]21 | 1.45% | 5.41% | 3.36% | -3.91% | -0.977% | -2.08% | 3.47% | 7.05% | 92.1% | 3.66% | -17.8%
9 | Cc1nc(CN2CCCC(NCc3c(C)nc4sccn34)C2)no1 (stereo not given) | -2.09% | 5.2% | -2.06% | -6.92% | -1.31% | 0.712% | 15.9% | 45.2% | 10.7% | 19.5% | -6.87%
10 | Cc1nn(C)c(N2CCOCC2)c1CNC(C)c1ccco1 (stereo not given) | -4.24% | 20.8% | 131% | 26.4% | 6.32% | 2.21% | 13.9% | -7.48% | 3.16% | 20.5% | -8.31%
11 | Cc1cccc(C2(CNC(=O)CCNS(C)(=O)=O)CCCC2)c1 | -6.74% | 15.2% | -3.25% | 11.3% | 4.44% | -11% | 6.31% | -4.41% | 5.42% | 8.86% | -5.61%
12 | CN1CC(=O)N(c2ccccc2)CC12CCN(Cc1nccs1)C2 (stereo not given) | 3.96% | 5.33% | 4.18% | -3.23% | -6.95% | -56.1% | 13% | -0.957% | 4.17% | 22.5% | -4.64%
13 | O=S(=O)(c1cccs1)N1CCCn2nnc(CN3CCCCC3)c2C1 | -2.04% | 2.67% | -7.89% | 2% | 2.7% | -43.5% | -0.513% | -33.6% | -1.04% | 2.5% | -4.44%
14 | O=C(CCN1CCCC1c1cccs1)N1CCc2sccc2C1 (stereo not given) | 0.699% | -29.7% | -9.71% | 3.83% | -1.6% | -18% | 3.96% | 5.67% | 3.45% | -11.1% | 2.06%
15 | Cc1ncsc1CN1CC[C@H]2C(=O)N(c3ccccc3)CCO[C@H]2C1 | -1.58% | 10.7% | 7.3% | -5.67% | -0.591% | 1.17% | 16.5% | 14.6% | 11.7% | 16.7% | -4.23%
16 | Cc1ccc(N2CCCC(NCc3cccc4c3OCCO4)C2)nn1 (stereo not given) | -2.62% | 16.2% | -11.3% | 0.447% | -1.23% | -2% | 7.39% | -7.93% | 10.3% | 18.5% | -10.3%
17 | CC(C)NC(=O)N1CCC2(CC(C(=O)NCc3cccnc3)=NO2)C1 (stereo not given) | -0.964% | 2.67% | 4.37% | 10.3% | -5.99% | -2.69% | 8.89% | 8.43% | -3.12% | 0% | 1.61%
18 | O=C(c1ccnnc1)N1C[C@H]2CCC[C@@]2(COCC2CCOCC2)C1 | -1.23% | -16.2% | 2.91% | 1.16% | 7.72% | -2.87% | 9.04% | -6.27% | -1.08% | 5.13% | 0.739%
19 | CCc1ncc2c(n1)CN(Cc1nnc(C)o1)CC2 | -0.796% | 2.74% | -74% | 3.02% | 6.07% | 6.82% | 4.26% | -5.4% | 4.3% | 7.5% | -6.64%
20 | O=C(Nc1cnn(CCN2CCOCC2)c1)c1cc(F)ccc1F | -1.54% | 7.89% | -3.4% | 20.5% | -1.32% | 1.53% | -3.17% | -12.4% | 4.41% | 9.76% | 3.02%
